Reference: PubChem BioAssay (NCI)
This is part of a sample that, as a whole, favours compounds with a hit. Of some 83,000 tested, about 20% had one in any assay.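 Step 1: grow cells in 96-well plates. Step 2: add test compound at a single concentration. Step 3: incubate 48 h. Step 4: record percent growth.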 A number with no mark means an inactive call. The source made the active and inactive calls. How the source made its calls: active means growth percent below 10; inactive means the rest.

How the values were obtained:
Experiment in all cases: NCI-60 one-dose screen, 48 h (100 = growth as untreated, 0 = no growth, -100 = all killed)
Details in all cases: 10 µM unless noted
SR leukemia = tested on: SR leukemia
RPMI-8226 leukemia = tested on: RPMI-8226 leukemia
OVCAR-8 ovarian = tested on: OVCAR-8 ovarian
OVCAR-5 ovarian = tested on: OVCAR-5 ovarian
OVCAR-4 ovarian = tested on: OVCAR-4 ovarian
SK-OV-3 ovarian = tested on: SK-OV-3 ovarian
IGROV1 ovarian = tested on: IGROV1 ovarian
HS 578T breast = tested on: HS 578T breast
NCI/ADR-RES ovarian = tested on: NCI/ADR-RES ovarian
T-47D breast = tested on: T-47D breast
BT-549 breast = tested on: BT-549 breast
MDA-MB-435 melanoma = tested on: MDA-MB-435 melanoma
SW-620 colon = tested on: SW-620 colon
MCF7 breast = tested on: MCF7 breast
HCC-2998 colon = tested on: HCC-2998 colon
KM12 colon = tested on: KM12 colon
OVCAR-3 ovarian = tested on: OVCAR-3 ovarian
HCT-116 colon = tested on: HCT-116 colon

Compound	growth (SR leukemia)	growth (RPMI-8226 leukemia)	growth (OVCAR-8 ovarian)	growth (OVCAR-5 ovarian)	growth (OVCAR-4 ovarian)	growth (SK-OV-3 ovarian)	growth (IGROV1 ovarian)	growth (HS 578T breast)	growth (NCI/ADR-RES ovarian)	growth (T-47D breast)	growth (BT-549 breast)	growth (MDA-MB-435 melanoma)	growth (SW-620 colon)	growth (MCF7 breast)	growth (HCC-2998 colon)	growth (KM12 colon)	growth (OVCAR-3 ovarian)	growth (HCT-116 colon)
NS(=O)(=O)c1ccc(Nc2nc(N/N=C/c3ccc([N+](=O)[O-])cc3)nc(Nc3ccccc3)n2)cc1	15.6%	43.3%	33.2%	82%	55.8%	67.8%	52.1%	53.5%	93.3%	14.1%	18.5%	33.2%	18.2%	9.76% (active)	19.6%	37.5%	–	–
COc1ccc(-c2cc(-c3ccc(Cl)cc3)nc3nc(N)nn23)cc1	93.6%	108%	99.1%	101%	102%	119%	–	109%	102%	91.4%	92.3%	102%	104%	89.9%	100%	99.7%	110%	98.8%
COc1cc(CNC(=O)Cc2ccccc2[N+](=O)[O-])ccc1OCC(=O)NO	97.4%	118%	101%	104%	116%	107%	–	108%	106%	103%	106%	–	110%	95.1%	108%	101%	126%	107%
CCCCCc1ccc(S(=O)(=O)N(C(C)=O)c2cccc(-c3csc(N(CCN4CCN(C)CC4)C(C)=O)n3)c2)cc1	-17.7% (active)	-27.8% (active)	60.7%	92.2%	47.1%	100%	–	72.8%	48.3%	50.4%	91.3%	-73% (active)	-26.5% (active)	-66.2% (active)	-81.2% (active)	27.4%	–	-66.2% (active)
COc1cc(/C=N/n2cnc3oc(-c4ccccc4)cc3c2=N)cc(CN2CCOCC2)c1O	32%	27.5%	60.4%	84.2%	72.6%	68.4%	–	14.8%	72.5%	81.6%	109%	60.8%	86.1%	73.8%	101%	41.1%	108%	29.8%
CC(=O)NC(C)(C)C(=O)N1CCC[C@H]1C(=O)NC(C)(C)C(=O)N[C@@H](C)C(=O)NC(C)(C)C(=O)N[C@@H](C)C(=O)N[C@@H](CCC(N)=O)C(=O)NC(C)(C)C(=O)N[C@H](C(=O)NC(C)(C)C(=O)NCC(=O)N[C@@H](CC(C)C)C(=O)NC(C)(C)C(=O)N1CCC[C@H]1C(=O)N[C@H](C(=O)NC(C)(C)C(=O)NC(C)(C)C(=O)N[C@@H](CCC(N)=O)C(=O)N[C@@H](CCC(N)=O)C(=O)N[C@H](CO)Cc1ccccc1)C(C)C)C(C)C	83.9% [4.25 µM]	1.4% [4.25 µM] (active)	71.8% [4.25 µM]	108% [4.25 µM]	42.7% [4.25 µM]	74% [4.25 µM]	–	82.8% [4.25 µM]	99.5% [4.25 µM]	55.7% [4.25 µM]	23.5% [4.25 µM]	71% [4.25 µM]	91% [4.25 µM]	17% [4.25 µM]	70.3% [4.25 µM]	98.2% [4.25 µM]	59.2% [4.25 µM]	67.7% [4.25 µM]
CC1=CC(=O)CC(C)(C)[C@@]1(O)/C=C/C(C)=C\C(=O)O	0.555% (active)	-28.4% (active)	-11.9% (active)	-25% (active)	-15.9% (active)	-22% (active)	–	-8.17% (active)	-15.6% (active)	-22.7% (active)	-22.4% (active)	-70.7% (active)	0.826% (active)	-14.6% (active)	-52.1% (active)	3.82% (active)	-19.5% (active)	-34% (active)
O=C1[C@@H]2Cc3c([nH]c4ccccc34)[C@H](c3c(Cl)cccc3Cl)N2C(=O)CN1C1CCN(Cc2ccccc2)CC1	1.57% (active)	7.38% (active)	47.7%	63%	-0.678% (active)	–	24.6%	28.5%	18.5%	76.8%	29.4%	-61.8% (active)	10.6%	1.17% (active)	10.6%	30.2%	81.4%	-32.8% (active)
